IL-1B inflam inh: inhibitors of inflammasome signaling (IL-1 beta secretion) | THP-1 LPS/ATP IL-1B secretion, AlphaLISA, 16 h; hits give low values | activity change, % at 57.5 µM | 360,000 compounds, 4.7% hits | AID 743279; in the data active means activity change below about -50%; inconclusive means mostly about -30% to -49%
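THP-1 cells pretreated 1 hr with compounds (up to 57.5 uM final), then stimulated with LPS (250 ng/mL final) plus ATP (1.25 mM final); secreted IL-1B measured by AlphaLISA after 16 hr, decreased signal indicating inhibition.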
TGFb SMAD3 inh: blocks TGF-b signaling; HepG2 CAGA-GFP TGF-b/SMAD3 reporter, GFP fluorescence, 18 h; TGF-beta stimulated, 500 pg/mL final; Potency, µM (titrated, usually from 46.1 µM), actives largely listed as inhibitors; 410,000 compounds, 1.2% hits; AID 588855; further: nearly all actives have a fitted effect of over 65% in size
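GFP signal (ex488/em500-530) from TGF-beta-stimulated HEPG2 CAGA-GFP cells, 500 pg/mL final, 18 h at 37 degrees C in DMEM plus 1% FBS, normalized to unstimulated and DMSO-stimulated controls.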
HepG2 tox: counter-screen for TGF-b inhibitors: cytotoxicity in HepG2 cells; HepG2 CAGA-GFP viability, ATP luminescence, 18 h; Potency, µM (titrated, usually from 46.1 µM), hits mostly cytotoxic; 410,000 compounds, 0.76% hits
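HepG2 CAGA-GFP cells (1000/well, DMEM with 1% FBS) received compound, then TGF-beta at 500 pg/mL final, and were incubated 18 hours at 37 degrees C. Viability was read by CellTiter-Glo luminescence. Media-only wells were set as complete cell-killing and DMSO as no toxicity.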
HT1080 IDH1KD tx: HT-1080 IDH1 knockdown cell toxicity (counter line); HT-1080 IDH1 knockdown viability, ATP luminescence, 48 h; Potency, µM (series often up to 46.1 µM), most hits filed as cytotoxic; 360,000 compounds, 2% hits; AID 686971
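Assay cells: HT-1080 with IDH1 knockdown, 750 per well, RPMI/5% FBS. Exposure: 48 h at 37 °C following 2 h pre-incubation. Read: CellTiter-Glo luminescence; fitted concentration-response, curve class assigned.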
Giardia killer: Giardia lamblia killing | activity change, % at 7.66 µM, hits read low | Giardia lamblia trophozoite viability | 340,000 compounds, 0.15% hits | AID 540267; in the data active means activity change below about -80%; inconclusive means between about -30% and that limit;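 further: parasites exposed to compound for two days anaerobically before the ATP read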
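ATP-content bioluminescence gauges trophozoite survival. Cells (100/well) receive compound and incubate anaerobically for 48 hrs at 37 deg C; detection reagent follows for 15-30 min at room temperature.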
HT1080-NT tox: kills 2HG-producing HT-1080-NT fibrosarcoma cells; AID 686970; 360,000 compounds, 1.6% hits; HT-1080-NT fibrosarcoma viability, CellTiter-Glo ATP luminescence, 48 h; Potency, µM (series often up to 46.1 µM), actives largely listed as cytotoxic;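 further: NT is the 2HG producing partner of a matched IDH1 knockdown line; nearly all actives have a fitted effect of over 55% in size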
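HT-1080-NT fibrosarcoma cells (2HG-overproducing), 750 cells/well in RPMI with 5% FBS, dosed after 2 h and incubated 48 h at 37C. CellTiter-Glo luminescence normalized to DMSO and no-cell wells; concentration-response curves fitted and classed.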
A number is an active result; 0 = inactive; ? = inconclusive; - = no result shown; [ ] = dose if it differs, or a comment. An excerpt weighted towards active compounds, which were near 6.5% of everything screened. Unless noted, the call rests on the fitted dose curve; in most records, active means well fitted curve in the direction sought with a large enough effect; inconclusive means small, poorly fitted or top-dose-only effect, or another doubt; inactive means no such curve, though single readings can be large; an effect the other way counts as inactive or inconclusive.

SMILES	IL-1B inflam inh	TGFb SMAD3 inh	HepG2 tox	HT1080 IDH1KD tx	Giardia killer	HT1080-NT tox
CCc1ccc(Nc2ccc3nonc3c2[N+](=O)[O-])cc1	0	0	0	0	0	0
Cc1cc(=O)[nH]c(SCC(=O)c2ccc(O)c(O)c2)n1	0	0	0	0	0	0
COc1ccccc1/C=C(\C#N)C(=O)NCC1CCCO1 (stereo not given)	-	0	0	-	-	-
Cc1[nH]n(-c2ccc([N+](=O)[O-])cc2)c(=O)c1C=NCCN1CCN(C(=O)c2ccc(Br)cc2)CC1	?	0	7.1µM	?	0	?
CCCc1c(-c2ccc(F)cc2)ncn1CCc1ccccc1OC	0	-	-	?	-	?
Cn1cccc1C(=O)NC(=O)COC(=O)c1ccc(S(C)(=O)=O)c([N+](=O)[O-])c1	-95.4	?	0	?	0	?
COc1ccc(-c2[nH]c3ccccc3c2SCCNC(=O)c2cc3ccccc3oc2=O)cc1	0	0	0	?	0	0
COc1ccc(/C=C/C(=O)OCC(=O)N2c3ccccc3CC2C)cc1OC (stereo not given)	0	0	0	0	-	0
COc1ccc(/C=C/C(=O)c2ccc3c4c(cccc24)CC3)cc1OC	0	?	0	16.4µM	0	?
CCCCN1CCc2c1nc1ccc(Br)cc1c2N	-96.2	?	15.8µM	?	0	?
CN(C)S(=O)(=O)c1cccc(NC(=O)COc2ccc(C(=O)c3ccccc3)cc2)c1	0	0	22µM	?	0	?
CC(Oc1ccc(Cl)cc1Cl)C(=O)NCCC1=CCCCC1 (stereo not given)	-57	?	0	0	0	0
COc1ccc(/C=N/Nc2nnc(C)n2N)cc1OC(C)=O	0	10µM	12.6µM	16.4µM	0	23.1µM
CC(=O)c1cccc(CN2CCC(C(=O)Nc3ccc(-c4cccc(C)c4)cc3)CC2)c1	-62	?	0	21µM	0	?
Cc1ccc(Nc2nc(Nc3ccc(C)cc3)nc(SC3=NCCS3)n2)cc1	0	?	0	?	0	10µM
Clc1ccc(C(c2ccccc2)c2c[nH]c3ccccc23)s1 (stereo not given)	-	?	0	-	-	-
CC1Cc2ccccc2N1C(=O)COC(=O)CCc1nc2ccccc2c(=O)[nH]1 (stereo not given)	0	0	0	0	0	0
COc1cccc(N2CCc3c(C)nc4ccc(Cl)cc4c32)c1	-96	?	0	21µM	0	?
O=C1/C(=C/c2ccc(Cl)cc2)SC(=S)N1CCC(=O)N1CCCCC1CCO (stereo not given)	0	?	0	0	0	0
CCc1cc2cc(C)cc(C)c2nc1SCC(=O)N1CCCC1	0	0	0	0	0	0
COc1cc(OC)cc(C(=O)N2CCC(C(=O)N3CCOCC3)CC2)c1	0	0	0	0	0	0
COc1ccc(N(CC(=O)Nc2cc(Cl)ccc2OC)S(=O)(=O)c2c(C)noc2C)cc1	0	0	0	11.6µM	0	?
CCOc1ccc(CCNC(=O)c2cc3c(-c4cccc(OC)c4)nn(C)c3s2)cc1OCC	-	0	0	-	-	-
CCOc1cc(C2c3c(-c4cc(C)ccc4O)n[nH]c3C(=O)N2CCCOC(C)C)ccc1O (stereo not given)	-	12.6µM	0	-	-	-
Nc1cc2c(cc1C(=O)c1ccccc1)OCCO2	0	0	0	0	0	0
SMILES	IL-1B inflam inh	TGFb SMAD3 inh	HepG2 tox	HT1080 IDH1KD tx	Giardia killer	HT1080-NT tox
Cc1ncc([N+](=O)[O-])n1CCO	0	0	0	0	?	0
NC(Cc1ccc(C(F)(F)F)cc1)c1csc(NC(=O)Nc2ccccc2Cl)n1 (stereo not given)	-71.7	?	0	?	-	14.6µM
O=C(NCc1cccnc1)c1ccc(NC(=O)c2ccc([N+](=O)[O-])cc2)cc1	0	0	0	14.6µM	0	?
COc1cc(/C=N/NC(=S)Nc2cccc(S(=O)(=O)N(C)C)c2)ccc1O	-98.0	0	0	0	0	0
Brc1ccc2ncnc(Nc3cccc4ccccc34)c2c1	-80.2	?	0	?	0	?
CCOC(=O)CSc1cc(-c2ccccc2)nc2ncnn12	-	0	0	18.4µM	0	?
O=C(CC(=O)Nc1cccc(F)c1)Nc1cccc(F)c1	0	0	0	0	0	0
CC(=O)Oc1ccc(N2C(=O)C3C(C2=O)C(C(=O)c2ccc(Cl)cc2)N2CCCC32)cc1 (stereo not given)	-101	?	0	23µM	0	?
CCOc1ccc(CCNC(=O)c2ccc3c(Cl)c4c(nc3c2)CCCC4)cc1	-	?	0	-	-	-
COc1cccc(CNC(=O)CN2CCCN(Cc3ccccc3)S2(=O)=O)c1	-	0	0	-	-	-
Cc1ccc2nc(N(CCCN(C)C)C(=O)c3ccc(S(=O)(=O)N4CCc5ccccc5C4)cc3)sc2c1	-96	?	0	13µM	0	?
CCOC(=O)[C@@H]1[C@H]2COc3ccccc3[C@H]2N2C(=O)N(c3ccc(C(F)(F)F)cc3)C(=O)[C@]12C	0	?	0	0	0	0
CCOCc1cc(CN2CCN(c3ccccc3OC)CC2)c(O)c2ncccc12	-	-	1.58µM	-	-	-
O=c1cc(-c2ccccc2)[nH]n1-c1ccc([N+](=O)[O-])cc1	-64	?	0	13µM	0	?
COc1ccc(C2CC(c3ccccc3Br)=NN2c2ccc(S(N)(=O)=O)cc2)cc1 (stereo not given)	0	?	13µM	?	0	?
C[C@@H]1CN([C@H](C)CO)C(=O)CCCn2nncc2CO[C@H]1CN(C)S(=O)(=O)c1ccc(Cl)cc1	0	0	0	0	-	0
CC1Cc2ccccc2N1C(=O)c1nn(C)cc1Br (stereo not given)	0	0	0	0	0	0
C[C@H]1CN([C@@H](C)CO)C(=O)CCCn2nncc2CO[C@@H]1CN(C)S(=O)(=O)c1cn(C)cn1	0	0	0	0	-	0
COc1ccc(C2CC(c3ccccc3F)=NN2c2ccc(S(N)(=O)=O)cc2)cc1 (stereo not given)	0	?	0	0	0	0
CCCCN(C)S(=O)(=O)c1c(C)[nH]c(=O)[nH]c1=O	0	0	0	0	0	0
Cc1cc(Cl)ccc1NS(=O)(=O)c1ccc2c(c1)CC(C)N2C(=O)C1CCC1 (stereo not given)	-	11µM	0	-	-	-
COC(=O)N/N=C(\C)c1ccccc1OC(F)F	0	0	0	0	0	0
O=C(O)c1cc([N+](=O)[O-])ccc1NCc1ccccc1	-69.9	0	0	0	0	0
CCN1C(=O)S/C(=C/c2ccsc2)C1=O	0	0	0	0	0	0
COc1cccc(/C=N/NC(=O)c2ccoc2C)c1O	0	?	0	9.2µM	0	?
